Laboratory results: PubChem BioAssay (NCATS)
Inconclusive results are not listed. Calls of active or inactive are those of the source. Calls come from the whole dose curve; as a rule, active = well fitted curve in the direction sought with a large enough effect; inconclusive = small, poorly fitted or top-dose-only effect, or another doubt; inactive = no such curve, though single readings can be large; an effect the other way counts as inactive or inconclusive.

Assays:
[1] = biological target: Cytochrome P450 3A4 (Homo sapiens) (UniProt P08684); assay: qHTS Assay for Inhibitors and Substrates of Cytochrome P450 3A4 (AID 884); note: nearly all actives have a fitted effect of over 50% in size; note: potency is the fitted concentration of half-maximal effect
How it was run: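 20 nM human CYP3A4 with 25 uM Luciferin-PPXE (at KM) in 200 mM KPO4, preincubated 10 min with compound; NADPH regeneration started a 60 min RT reaction. Luciferin detected by luminescence, normalized to 57 uM ketoconazole as full inhibition.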

[2] = Confirmation and Secondary Assay for Modulators of Hemoglobin Beta Chain Splicing at IVS2 654 locus (AID 910);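 note: per-well total GFP intensity by laser scanning cytometry after 2-day treatment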
How it was run: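 HeLa cells stably carrying EGFP interrupted by mutant beta-globin IVS2-654 intron (CMV-driven) were treated with compound for 2 days at 37C; corrected splicing was scored as total peak GFP intensity per well (488 nm excitation, 500-520 nm emission).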

[3] = Confirmation and Secondary Assay for Modulators of Hemoglobin Beta Chain Splicing at IVS2 705 locus (AID 930);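 note: HeLa cells stably expressing the EGFP-705 splicing reporter; GFP fluorescence per well restored by corrected splicing of the IVS2-705 intron in EGFP; series mostly up to about 46 µM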
How it was run: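 First, HeLa EGFP-705 cells are seeded at 500/well in Optimem with 2% FCS and left overnight. Next, compound or DMSO is added for 2 days. Finally wells are laser-scanned and total peak GFP intensity scored.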

[4] = biological target: Ubiquitin carboxyl-terminal hydrolase 1 (Homo sapiens) (UniProt O94782); assay: Inhibitors of USP1/UAF1: Pilot qHTS (AID 504865); note: nearly all actives have a fitted effect of over 35% in size; note: potency is the fitted concentration of half-maximal effect
How it was run: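 USP1/UAF1 complex at 1 nM preincubated 15 min at room temperature with compound, then Ub-Rho substrate added at 150 nM final. Fluorescence (480/540 nm) read kinetically in 50 mM HEPES pH 7.8, 0.5 mM EDTA, 1 mM TCEP, 0.1 mg/ml BSA, 0.01% Tween-20.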

[5] = biological target: Cytochrome P450 3A4 (Homo sapiens) (UniProt P08684); assay: qHTS Assay for Activators of Cytochrome P450 3A4 (AID 885); note: nearly all actives have a fitted effect of over 65% in size
How it was run: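 Human CYP3A4 (20 nM) with Luciferin-PPXE at 25 uM (its KM) in 200 mM KPO4; 10 min compound preincubation, then NADPH regeneration and 60 min reaction at RT. Luciferin read by luminescence; normalized to 57 uM ketoconazole full inhibition.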

[6] = biological target: DNA dC->dU-editing enzyme APOBEC-3G (Homo sapiens) (UniProt Q9HC16); assay: qHTS for inhibitors of Vif-A3G interactions: Validation (AID 588379)
How it was run: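 HeLa cells stably expressing Vif and A3G-eYFP, 700 cells/well, incubated overnight at 37 deg C, then exposed to compound overnight at 37 deg C. Inhibition of Vif-mediated degradation read as increased yellow fluorescence (Ex 488/Em 500-530) by laser-scanning cytometry.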

Measured: Potency

Chain of Cytochrome P450 3A4 (Homo sapiens) (P08684 whole entry, looked up): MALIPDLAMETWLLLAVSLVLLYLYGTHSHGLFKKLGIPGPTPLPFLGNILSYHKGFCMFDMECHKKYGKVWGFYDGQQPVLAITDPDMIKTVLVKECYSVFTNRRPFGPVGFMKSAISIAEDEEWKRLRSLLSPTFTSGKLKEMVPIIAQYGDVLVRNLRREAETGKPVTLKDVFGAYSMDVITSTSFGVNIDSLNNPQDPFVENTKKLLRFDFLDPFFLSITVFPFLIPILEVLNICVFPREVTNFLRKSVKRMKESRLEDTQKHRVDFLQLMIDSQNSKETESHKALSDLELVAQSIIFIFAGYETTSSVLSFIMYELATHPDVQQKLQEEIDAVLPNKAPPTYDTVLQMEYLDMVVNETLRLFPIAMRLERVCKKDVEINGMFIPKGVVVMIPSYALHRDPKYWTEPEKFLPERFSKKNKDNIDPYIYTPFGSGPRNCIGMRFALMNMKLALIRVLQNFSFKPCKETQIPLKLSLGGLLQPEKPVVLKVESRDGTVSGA
Chain of Ubiquitin carboxyl-terminal hydrolase 1 (Homo sapiens) (O94782 whole entry, looked up): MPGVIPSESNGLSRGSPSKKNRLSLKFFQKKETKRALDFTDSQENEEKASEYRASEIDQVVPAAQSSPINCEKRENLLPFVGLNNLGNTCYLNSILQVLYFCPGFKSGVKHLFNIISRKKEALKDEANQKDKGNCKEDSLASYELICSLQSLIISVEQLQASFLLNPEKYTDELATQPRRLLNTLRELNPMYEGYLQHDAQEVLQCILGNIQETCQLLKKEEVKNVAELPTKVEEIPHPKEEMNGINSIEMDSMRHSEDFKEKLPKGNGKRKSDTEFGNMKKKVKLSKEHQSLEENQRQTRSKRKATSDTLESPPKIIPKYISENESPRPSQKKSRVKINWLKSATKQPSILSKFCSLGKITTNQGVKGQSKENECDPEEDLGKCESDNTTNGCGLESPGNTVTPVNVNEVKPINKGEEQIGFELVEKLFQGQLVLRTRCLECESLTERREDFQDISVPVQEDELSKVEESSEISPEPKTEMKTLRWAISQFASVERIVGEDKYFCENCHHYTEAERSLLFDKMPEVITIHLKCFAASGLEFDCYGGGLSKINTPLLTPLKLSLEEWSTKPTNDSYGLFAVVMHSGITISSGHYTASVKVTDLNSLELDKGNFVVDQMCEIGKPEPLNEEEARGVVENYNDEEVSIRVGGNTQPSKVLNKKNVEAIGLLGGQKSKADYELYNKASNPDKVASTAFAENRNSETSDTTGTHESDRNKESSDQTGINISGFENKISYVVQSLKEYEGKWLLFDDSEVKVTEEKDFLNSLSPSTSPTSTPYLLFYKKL
Chain of DNA dC->dU-editing enzyme APOBEC-3G (Homo sapiens) (Q9HC16 whole entry, looked up): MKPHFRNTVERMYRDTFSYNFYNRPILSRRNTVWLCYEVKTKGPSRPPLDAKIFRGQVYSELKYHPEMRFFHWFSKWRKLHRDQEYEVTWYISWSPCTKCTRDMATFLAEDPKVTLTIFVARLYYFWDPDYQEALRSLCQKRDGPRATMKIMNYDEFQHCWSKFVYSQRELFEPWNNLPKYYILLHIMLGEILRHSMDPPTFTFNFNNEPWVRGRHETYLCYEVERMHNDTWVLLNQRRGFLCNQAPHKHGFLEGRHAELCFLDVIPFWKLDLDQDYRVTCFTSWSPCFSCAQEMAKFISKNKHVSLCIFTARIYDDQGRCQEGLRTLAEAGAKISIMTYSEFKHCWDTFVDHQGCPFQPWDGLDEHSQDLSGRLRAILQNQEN

O=c1[nH]cnc2c1ncn2C1CC(O)C(CO)O1 (stereo not given)
inactive: [1] | [2] | [3] | [4]

CC1/C=C/C=C/C=C/C=C/C=C/C=C/C=C/C(OC2OC(C)C(O)C(N)C2O)CC2O[C@@](O)(CC(O)CC(O)C(O)CCC(O)CC(O)CC(=O)OC(C)[C@H](C)C1O)CC(O)C2C(=O)O (stereo not given in full)
inactive: [1] | [2]
active: [4] 56.2 µM

C=C1c2cccc(O)c2C(O)=C2C(=O)[C@]3(O)C(O)=C(C(N)=O)C(=O)C(N(C)C)C3C(O)C12 (stereo not given in full)
active: [4] 39.8 µM
inactive: [1] | [2]

c1ccc(-c2csc(-c3nc4ccccc4[nH]3)n2)cc1
active: [1] 1.26 µM | [4] 22.4 µM

CC(=O)c1ccc[nH]1
inactive: [1] | [2] | [4]

COc1cc(OC)c2c(=O)c(-c3ccccc3)coc2c1
inactive: [5] | [2] | [4]
active: [1] 15.8 µM

CC(=O)OCC(=O)[C@@]1(O)CCC2C3CCC4=CC(=O)CC[C@]4(C)C3C(=O)C[C@]21C (stereo not given in full)
inactive: [1] | [2] | [3] | [4]

Nc1nc2c(ncn2C2CC(O)C(CO)O2)c(=O)[nH]1 (stereo not given)
inactive: [1] | [2] | [4]

OC[C@H]1O[C@@H](n2cnc3c(NCc4ccccc4)ncnc32)[C@H](O)[C@@H]1O
inactive: [1] | [4]

CC1(C)C=Cc2c(cc3occ(-c4ccc5c(c4)OCO5)c(=O)c3c2O)O1
active: [1] 25.1 µM
not listed: [6]
inactive: all other assays above

COc1c2ccoc2c(OC)c2oc(=O)ccc12
active: [1] 2 µM
not listed: [6]
inactive: all other assays above

C[C@]12CCC(=O)C=C1CCC1C2C(O)C[C@]2(C)C1CC[C@]2(O)C(=O)COC(=O)CCC(=O)O (stereo not given in full)
inactive: [1] | [2] | [4]

COC(=O)CC1C(C)(C)C(=O)C2CC3C4=CC(=O)OC(c5ccoc5)[C@]4(C)CCC3[C@@]1(C)C2=O (stereo not given in full)
inactive: [5] | [2] | [4]
active: [1] 7.94 µM

C=C1CCC2C(CC2(C)C)C(=O)CCC1O (stereo not given)
active: [1] 2 µM
not listed: [6]
inactive: all other assays above

O=C1OC(C(O)CO)C(O)=C1O (stereo not given)
inactive: [1] | [2] | [4]

COc1ccc2c(=O)c(-c3ccccc3)coc2c1
inactive: [5] | [4] | [6]

CCC(=O)O[C@H]1C(O[C@@H]2C(C)[C@H](O[C@H]3C[C@@](C)(OC)C(O)C(C)O3)C(C)C(=O)OC(CC)[C@@](C)(O)C(O)[C@H](C)C(=O)C(C)C[C@]2(C)O)OC(C)CC1N(C)C (stereo not given in full)
active: [1] 0.631 µM | [4] 20 µM
inactive: [5] | [2] | [3]

CC1C(NC(=O)/C(=N/OC(C)(C)C(=O)O)c2csc(N)n2)C(=O)N1S(=O)(=O)O (stereo not given)
inactive: [1] | [2] | [4]

O=C1CC(c2ccccc2O)Oc2ccc(O)cc21 (stereo not given)
inactive: [5] | [4] | [6]

COc1ccc2cc1Oc1ccc(cc1)CC1c3cc(c(OC)cc3CCN1C)Oc1c(OC)c(OC)cc3c1C(C2)N(C)CC3 (stereo not given)
inactive: [1] | [2] | [3] | [4]

COc1cc(OC)c2c(=O)c(-c3ccccc3)c(C)oc2c1OC
inactive: [5] | [2] | [3] | [4]

CN(N=O)C(=O)N[C@H]1C(O)C(O)C(CO)O[C@@H]1O (stereo not given in full)
inactive: [1] | [2] | [3] | [4]

NC(=O)c1ccc[n+]([C@@H]2OC(COP(=O)([O-])OP(=O)(O)OCC3OC(n4cnc5c(N)ncnc54)C(O)C3O)C(O)C2O)c1 (stereo not given in full)
inactive: [1] | [2] | [3] | [4]

Nc1ncnc2c1[nH]c(=O)n2C1CC(O)C(CO)O1 (stereo not given)
inactive: [1] | [2] | [3] | [4]

CC1c2cccc(O)c2C(O)=C2C(=O)[C@]3(O)C(O)=C(C(N)=O)C(=O)C(N(C)C)C3C(O)C21 (stereo not given in full)
inactive: [1] | [2] | [3] | [4]

C=C1C(=O)OC2C1CC/C(C)=C/CCC1(C)OC21 (stereo not given)
inactive: [5] | [2] | [3] | [4]

CC1CC[C@@]23CCC4(C)[C@@]5(C)CCC6C(C)(C)C(=O)CC[C@@]6(C)C5C=C[C@@]4(OC2=O)C3C1C (stereo not given in full)
inactive: [1] | [2] | [3] | [4]

O=c1c2cc(O)c(O)cc2oc2cc(O)c(C3OC(CO)C(O)C(O)C3O)c(O)c12 (stereo not given)
inactive: [5] | [2] | [3] | [4]

Nc1ncnc2c1nc(Br)n2C1OC(CO)C(O)C1O (stereo not given)
inactive: [1] | [2] | [3] | [4]

O=C1C=CC2=C3c4cc(O)c(O)cc4C[C@]3(O)COC2=C1
inactive: [1] | [2] | [3] | [4]

CC1CC2C(C(O)C[C@]3(C)C2CC[C@]3(O)C(=O)CO)[C@]2(C)C=CC(=O)C=C12 (stereo not given in full)
inactive: [5] | [2] | [3] | [4]

Cc1cc(=O)oc2cc(O)c(O)cc12
inactive: [5] | [2] | [4]

CC(CCC(=O)O)C1CCC2C3C(=O)CC4CC(=O)CC[C@@]4(C)C3CC(=O)[C@]12C (stereo not given in full)
inactive: [1] | [2] | [3] | [4]

CC(=O)OC(C)(C)C1Cc2cc3ccc(=O)oc3cc2O1 (stereo not given)
inactive: [1] | [2] | [3] | [4]

COC(=O)CC1[C@@]2(C)C[C@]34OC5(C)OC6(C7CC(=O)OC(c8ccoc8)[C@]7(C)CCC6(O5)[C@]13C)C(OC(C)=O)[C@]4(OC(C)=O)C2OC(C)=O (stereo not given in full)
inactive: [5] | [2] | [3] | [4]
